Molecules are shown by their SMILES. Inconclusive results are not listed. A call without a number means that no potency is given here. Active and inactive are the calls of the source. Calls come from the whole dose curve; as a rule, active = well fitted curve in the direction sought with a large enough effect; inconclusive = small, poorly fitted or top-dose-only effect, or another doubt; inactive = no such curve, though single readings can be large; an effect the other way counts as inactive or inconclusive.
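Note: cells exposed to compound for 16 h at 37 °C.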

One assay in a line: MultiTox-Fluor Cytotoxicity Assay - LYMP1-002 - Dead Cells (AID 960). Note: nearly all actives have a fitted effect of over 60% in size. Particulars: LYMP1-002 lymphoblastoid cells, dead-cell protease fluorescence; series mostly up to 46.1 µM. Put shortly: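 Human lymphoblastoid LYMP1-002 cells, 2500/well, treated 16 h at 37 C; dead-cell protease cleavage of bis-AAF-R110 read by fluorescence (485/520); normalized to DMSO and 15 uM tetraoctylammonium bromide; AC50 from Hill fit.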
In the case of `Oc1cccc(Cl)c1Cl`, the Potency result is “inactive”.

Turning to `CCC/C=N/O`, the Potency entry is “inactive”.

For `Nc1cccc2ccccc12`, the Potency result is “inactive”.

`Cc1cnc[nH]1`: the Potency result was “inactive”.

Take `CN(C)N=O`: the Potency result was “inactive”.

In the case of `COc1c(C(C)(C)C)cc([N+](=O)[O-])c(C)c1[N+](=O)[O-]`, the Potency entry was “inactive”.

On to `C=C(Cl)CCl`, for which the Potency entry was “inactive”.

Take `ClCCOCOCCCl`: the Potency entry was “inactive”.

`CC12CC1(C)C(=O)N(c1cc(Cl)cc(Cl)c1)C2=O` (configuration not stated): the Potency entry was “inactive”.

`CC(C)(Cl)[N+](=O)[O-]`: the Potency entry was “inactive”.

Consider `Cl/C=C/Cl`, for which the Potency result was “inactive”.

Regarding `CCCCOCC1CO1` (configuration not stated), the Potency result was “inactive”.

As to `O=C(O)c1cccc(Cl)c1`, the Potency entry is “inactive”.

With `C1CC2OC2CC1C1CO1` (configuration not stated), the Potency entry was “inactive”.

As to `Brc1cccc(-c2ccccc2)c1`, the Potency entry is “inactive”.

As to `Oc1c(Cl)cccc1Cl`, the Potency entry is “inactive”.

As to `CCNCC`, the Potency result was “inactive”.

As for `CC(C)C#N`, the Potency result was “inactive”.

Take `c1ccc2c(c1)CCNC2`: the Potency entry is “inactive”.

For the compound `CCBr`, the Potency entry is “inactive”.

Turning to `O=[N+]([O-])c1ccc(Cl)c(Cl)c1Cl`, the Potency result is “inactive”.

Regarding `N#CCCC#N`, the Potency result is “inactive”.

As to `Cc1ccccc1[N+](=O)[O-]`, the Potency entry was “inactive”.

As to `OCCBr`, the Potency result was “inactive”.

As to `C=CC(=O)OCCN(C)C`, the Potency result was “inactive”.

Consider `CC(C)(C)C(O)(CCc1ccc(Cl)cc1)Cn1cncn1` (configuration not stated), for which the Potency result is “inactive”.

For `N#CCCCCC#N`, the Potency result was “inactive”.

`CN=C=O`: the Potency result was “inactive”.

In the case of `c1ccc(C2CO2)cc1` (configuration not stated), the Potency entry was “inactive”.

`CCCCCC[N+](=O)[O-]`: the Potency entry was “inactive”.

Turning to `OCC(Cl)CCl` (configuration not stated), the Potency entry was “inactive”.

With `COc1ccc(C=O)cc1`, the Potency result was “inactive”.

For the compound `Nc1ccc(Cl)c(Cl)c1`, the Potency entry is “inactive”.

With `CC(=O)[O-].CC(=O)[O-].CC(=O)[O-].[Cr+3]`, the Potency entry was “inactive”.

On to `CC(=O)CCC(C)=O`, for which the Potency entry is “inactive”.

Regarding `C=CC(=O)OCC(CC)CCCC` (configuration not stated), the Potency entry is “inactive”.

On to `CC(C#N)CCC#N` (configuration not stated), for which the Potency entry is “inactive”.

A further assay in a line: MultiTox-Fluor Cytotoxicity Assay - LYMP1-003 - Dead Cells (AID 961). Note: nearly all actives have a fitted effect of over 70% in size. The conditions noted are these: LYMP1-003 lymphoblastoid cells, dead-cell protease fluorescence; series mostly up to 92.2 µM. Put shortly: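 Human lymphoblastoid LYMP1-003 cells (2500/well) were treated with compounds for 16 hr at 37 C in complete medium. Dead-cell protease release was read by bis-AAF-R110 fluorescence (Ex/Em 485/520). AC50 came from Hill fits, normalized to DMSO and 15 uM tetraoctylammonium bromide.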
`Oc1cccc(Cl)c1Cl`: the Potency entry was “inactive”.

As for `CCC/C=N/O`, the Potency result was “inactive”.

On to `Nc1cccc2ccccc12`, for which the Potency entry was “inactive”.

As to `Cc1cnc[nH]1`, the Potency result was “inactive”.

`COc1c(C(C)(C)C)cc([N+](=O)[O-])c(C)c1[N+](=O)[O-]`: the Potency result is “inactive”.

`C=C(Cl)CCl`: the Potency result was “inactive”.

For `ClCCOCOCCCl`, the Potency result is “inactive”.

On to `CC12CC1(C)C(=O)N(c1cc(Cl)cc(Cl)c1)C2=O` (configuration not stated), for which the Potency result was “inactive”.

For `CC(C)(Cl)[N+](=O)[O-]`, the Potency result was “inactive”.

For `O=C(O)c1cccc(Cl)c1`, the Potency result was “inactive”.

As to `C1CC2OC2CC1C1CO1` (configuration not stated), the Potency entry is “inactive”.

For the compound `Brc1cccc(-c2ccccc2)c1`, the Potency result was “inactive”.

For `ClCCOCCCl`, the Potency entry is “inactive”.

Turning to `CCNCC`, the Potency result was “inactive”.

Consider `Cl/C=C\Cl`, for which the Potency result is “inactive”.

For `c1ccc2c(c1)CCNC2`, the Potency result was “inactive”.

`CCBr`: the Potency entry was “inactive”.

Consider `O=[N+]([O-])c1ccc(Cl)c(Cl)c1Cl`, for which the Potency result is “inactive”.

Regarding `N#CCCC#N`, the Potency entry was “inactive”.

Consider `Cc1ccccc1[N+](=O)[O-]`, for which the Potency entry is “inactive”.

As to `OCCBr`, the Potency entry is “inactive”.

As for `C=CC(=O)OCCN(C)C`, the Potency entry was “inactive”.

For the compound `CC(C)(C)C(O)(CCc1ccc(Cl)cc1)Cn1cncn1` (configuration not stated), the Potency result was “inactive”.

Consider `N#CCCCCC#N`, for which the Potency result was “inactive”.

Consider `c1ccc(C2CO2)cc1` (configuration not stated), for which the Potency result was “inactive”.

On to `CCCCCC[N+](=O)[O-]`, for which the Potency result was “inactive”.

As to `COc1ccc(C=O)cc1`, the Potency entry is “inactive”.

Take `Nc1ccc(Cl)c(Cl)c1`: the Potency entry is “inactive”.

For the compound `C=CC(=O)OCC(CC)CCCC` (configuration not stated), the Potency result is “inactive”.

On to `CC(C#N)CCC#N` (configuration not stated), for which the Potency entry was “inactive”.
